Screens (PubChem BioAssay)
A selection: hits, their analogues and other compounds. The true share with any hit is near 3.6%.
A3G deaminase: APOBEC3G DNA deaminase inhibitors, primary screen, biochemical, fluorescence, single-stranded DNA substrate, uHTS; AID 493012, 2011; recombinant A3G, ssDNA deamination FAM/TAMRA fluorescence; inhibition, % at 20 µM; DNA dC->dU-editing enzyme APOBEC-3G (Homo sapiens), Q9HC16; 330,000 tested, 0.28% active;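 active = inhibition of at least 40% at 20 µM, with no more than 30% in the related APOBEC3A deaminase screen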;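 also: plate controls were DMSO wells with A3G for no effect and wells lacking A3G enzyme for full effect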
PHOSPHO1 block: PubChem AID 1565. recombinant PHOSPHO1, absorbance phosphatase assay. inhibition, % at 13.3 µM. 290,000 tested, 1.1% active; in the data active = inhibition above about 60%
Target sequence (Q8TCT1 whole entry, looked up): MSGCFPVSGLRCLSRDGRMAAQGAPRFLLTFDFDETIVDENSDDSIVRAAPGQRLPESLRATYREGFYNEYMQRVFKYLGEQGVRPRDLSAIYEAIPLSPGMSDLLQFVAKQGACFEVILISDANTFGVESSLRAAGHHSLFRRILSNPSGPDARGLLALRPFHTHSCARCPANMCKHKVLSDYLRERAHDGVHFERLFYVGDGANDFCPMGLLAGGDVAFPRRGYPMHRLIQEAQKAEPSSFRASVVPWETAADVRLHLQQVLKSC
APOBEC3A inh: APOBEC3A ssDNA deaminase inhibitors, primary screen, selectivity assay for APOBEC3G inhibitor project, biochemical, FAM/TAMRA oligo cleavage fluorescence. DNA dC->dU-editing enzyme APOBEC-3A (Homo sapiens), P31941. recombinant A3A, FAM/TAMRA ssDNA deamination fluorescence. inhibition, % at 20 µM. 330,000 tested, 0.41% active. AID 493011, 2011;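 active = at least 40% inhibition at 20 µM here, with at most 30% in a related deaminase screen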;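 also: plate controls were A3A with DMSO for no effect and wells lacking A3A enzyme for full effect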
Target sequence (P31941 whole entry, looked up): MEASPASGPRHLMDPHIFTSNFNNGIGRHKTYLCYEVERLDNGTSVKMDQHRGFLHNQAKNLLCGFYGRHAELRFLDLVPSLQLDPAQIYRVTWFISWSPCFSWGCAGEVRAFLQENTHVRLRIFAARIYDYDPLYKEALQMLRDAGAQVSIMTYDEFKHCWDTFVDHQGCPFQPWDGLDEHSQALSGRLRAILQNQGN
esBAF inh: Bmi1 luciferase reporter increase in mESCs, primary screen, esBAF inhibitor project, mouse ES cells, Bmi1 luciferase knock-in, single point; 24 h; 100% = twice the neutral-well signal; reporter increase, % at 12.5 µM; 350,000 tested, 2% active; in the data active = activation above about 40%; inconclusive = no clear call, values can overlap the other calls;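 also: 0% = median of the plate's neutral control wells and 100% = double that signal; a rise in the Bmi1 reporter signal indicates esBAF inhibition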
Wnt bcat act: Wnt/beta-catenin pathway activators, primary screen, cell-based, plate reader, single point | activation, % at 9.35 µM | Wnt/beta-catenin reporter cell assay, activator | 300,000 tested, 1.2% active; in the data active = activation above about 30%, passing the limit was not always enough; inconclusive = no clear call, values can overlap the other calls;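 also: 0% = neutral control wells and 100% = positive control wells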
MITF act: activators of MITF-driven TRPM1 promoter reporter, primary screen, cell-based, SK-MEL-5, luciferase, single point; 300,000 tested, 0.75% active; activation, % at 12.5 µM; SK-MEL-5 TRPM1-promoter luciferase, 24 h; % of positive control, neutral wells = 0; AID 588334, 2011;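 active = mean activation of at least 80% with every replicate also reaching 80%; inconclusive = mean reaches 80% but some replicate falls short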;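 also: 0% = neutral control wells and 100% = parthenolide positive control wells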
Numbers without * were called inactive; u = inconclusive; x = no result shown.

SMILES	A3G deaminase	PHOSPHO1 block	APOBEC3A inh	esBAF inh	Wnt bcat act	MITF act
Oc1ccc2ccccc2c1CN1CCOCC1	-6.3	74.5*	-4.8	-2.6	1.1	-5.9
CCC(C)(C)C1CCc2[nH]nc(C(=O)NN)c2C1 (stereo unspecified)	9.1	-4.5	3.2	x	-5.0	x
C=CCSc1n[nH]c(-c2ccc(OCCCC)cc2)n1	-5.0	2.1	4.1	47.5*	-1.7	66.5
O=c1c2c(nc3cc(-c4ccc(F)cc4)[nH]n13)CCC2	-6.9	-8.2	-1.2	x	27.2	87.3*
COc1ccc(-c2cc(-c3n[nH]c(=S)n3-c3ccccc3OC)[nH]n2)cc1	-7.2	67.2*	-2.4	x	-2.4	3.5
CC(C)(C)/C(O)=C(/C#N)c1nc2ccccc2[nH]1	-5.1	4.6	-3.1	x	x	-6.6
COCC(=O)NC[C@@H]1[C@H](c2ccccc2)[C@H](CO)N1C(C)=O	x	x	x	2.4	x	x
CN(C)C(=O)C[C@@H]1C=C[C@@H](NC(=O)NC2CCCC2)[C@H](CO)O1	x	x	x	-1.6	x	x
Cc1cc(CN(C)C(=O)c2ccc3nc(Cc4ccccc4F)oc3c2)on1	-3.6	12.6	0.7	x	18.4	98.3*
CCOCC(=O)Nc1nc2ccc(OCC)cc2s1	-2.4	-1.2	-2.6	7.3	45.7*	33.4
C[C@@H]1CN([C@H](C)CO)C(=O)c2cc(NC(=O)C3CCCCC3)ccc2O[C@@H](C)CCCCO[C@H]1CN(C)S(=O)(=O)c1ccc(Cl)cc1	x	x	x	-3.1	x	x
O=C1c2cccc3c([N+](=O)[O-])ccc(c23)C(=O)N1c1ccccn1	-7.6	33.8	-2.6	-3.4	-21.7	x
O=C1CCC(C(=O)Nc2ccc(Cl)cc2)N1 (stereo unspecified)	-4.6	19.0	-3.8	-6.4	1.5	24.9
O=C(CCCn1c(=S)[nH]c2cc3c(cc2c1=O)OCO3)N1CCN(c2ccccc2)CC1	-8.6	68.9*	-4.4	x	x	x
CS(=O)(=O)n1c2ccccc2c(=O)n1-c1ccccc1CCl	x	x	x	55.5*	4.9	x
Cc1cccc(NC(=S)NNC(=O)c2ccccc2OC(F)F)c1	6.7	71.8*	2.3	-5.3	x	-13.2
COc1ccc2c(c1)Cc1sc(NC(=O)c3cccnc3)nc1-2	-4.4	-11.8	-3.0	x	4.3	32.7
CSc1nsc(SCC(=O)Nc2ccccc2)n1	-4.8	19.0	-2.0	18.7	9.2	43.4
Cn1c(=O)oc2cc(S(=O)(=O)N3CCN(Cc4ccc5c(c4)OCO5)CC3)ccc21	-4.1	72.0*	2.2	-4.4	x	x
Cc1ccn(Cc2n[nH]c(=S)n2Cc2ccccc2)n1	23.9	77.9*	-6.8	x	x	2.1
Nc1cccc(-c2nc3ccccc3[nH]2)c1	-6.7	6.7	0.1	62.3*	x	60.7
CC(=O)Nc1ccccc1C(=O)C(=O)Nc1ccccc1	-5.6	6.0	-2.6	35.2*	3.3	-1.9
COc1ccc(S(=O)(=O)Nc2ccc3c(c2)C(=O)N([C@@H](C)CO)C[C@@H](C)[C@H](CN(C)S(C)(=O)=O)O3)cc1	x	x	x	4.1	x	x
COc1ccc(OCC(O)COc2ccc(C(=O)O)cc2)cc1 (stereo unspecified)	-6.9	45.0	-4.0	2.0	x	x
O=C(N/N=C/c1ccc(OC2CSC2)cc1)c1ccccc1	-7.1	41.6	-5.4	66.7*	x	67.2
SMILES	A3G deaminase	PHOSPHO1 block	APOBEC3A inh	esBAF inh	Wnt bcat act	MITF act
Cc1ccc(O)c(C(=O)CC(=O)c2ccccc2Cl)c1	-3.9	41.2	0.5	x	8.8	21.9
CCC(=O)Nc1ccc2c(c1)C(=O)N(C)C[C@@H](OC)[C@@H](C)CN(C(=O)CC)[C@H](C)CO2	x	x	x	-4.7	x	x
COc1ccccc1-c1nn2c(-c3ccco3)nnc2s1	10.9	8.9	7.8	65.1*	1.1	134.2*
O=C1/C(=C/c2ccccc2)CCCc2ccccc21	-5.6	-11.3	-3.7	49.2*	29.3	x
Cc1ccc(NC(=O)C/C(N)=N/O)cc1C	5.1	69.4*	12.1	1.0	x	-5.6
CO[C@@H]1CN(C)C(=O)c2ccc(NC(=O)Nc3ccc4c(c3)OCO4)cc2OC[C@H](C)NC[C@@H]1C	x	x	x	59.8*	x	x
CC(/C=C(\NC(=O)c1ccccc1)C(=O)N=Nc1c(O)[nH]c2ccc(C)cc12)=C\c1ccccc1	-3.7	91.1*	-1.9	4.8	-5.5	-8.2
OC(c1ccccc1)c1nc(-c2cccs2)cs1 (stereo unspecified)	x	x	x	48.6*	5.6	x
CCn1c(O)c(/C=C/C=C/C=Nc2ccccc2)sc1=S	-4.2	45.5	0.4	x	6.2	16.7
Cc1ccc(C2NC(=S)N3C(c4ccc(C)cc4)NC(=S)N23)cc1 (stereo unspecified)	x	x	x	61.1*	6.0	x
CCNC(=O)C[C@H]1CC[C@H](NS(=O)(=O)c2ccc(C)cc2)[C@@H](CO)O1	x	x	x	-5.9	x	x
c1ccc(OCCSc2nc3ccccc3o2)cc1	-5.1	20.2	-1.2	86.6*	x	50.3
CCCNC(=O)[C@@H]1[C@@H](CO)[C@@H]2Cn3c(ccc(-c4ccccc4)c3=O)[C@@H]2N1C(=O)C1CCC1	x	x	x	1.2	x	x
C[C@H](CO)N1C[C@H](C)[C@@H](CN(C)C(=O)Nc2ccc3c(c2)OCO3)OCCCC[C@H](C)Oc2ccc(NS(=O)(=O)c3ccc(F)cc3)cc2C1=O	x	x	x	-2.0	x	x
O=C(Cc1nc2ccccc2[nH]1)c1ccc(Cl)cc1	-7.8	28.0	-3.9	33.2	9.0	45.0
COc1cccc(CNC(=O)C[C@H]2CC[C@@H]3[C@H](COc4ccc(NS(=O)(=O)c5ccccc5F)cc4C(=O)N3C)O2)c1	x	x	x	1.3	x	x
O=S(=O)(NC[C@H]1[C@@H](c2ccccc2)[C@H](CO)N1CC1CC1)c1ccccc1	x	x	x	0.5	x	x
CC(C)CC#Cc1cnc2c(c1)C(=O)N([C@H](C)CO)C[C@H](C)[C@@H](CN(C)Cc1ccc3c(c1)OCO3)O2	x	x	x	-4.1	x	x
CSc1ncc(C(=O)Nc2ccc(C(C)=O)cc2)c(C)n1	-6.7	54.5	-2.0	52.1*	6.9	56.9
Cc1ccnc(NC(=O)Cc2ccc([N+](=O)[O-])cc2)c1	-4.3	19.2	-1.9	24.7	0.0	10.7
Cc1ccccc1C(=O)N/N=C/c1ccccn1	-4.7	2.6	-6.4	x	12.5	18.9
Cc1cc(O)c(C(C)C)cc1N=C1CSC(=O)N1	-3.8	86.6*	-3.1	-5.7	0.0	-0.5
O=c1c2ccccc2nnn1CCc1ccccc1	x	x	x	20.1	42.7*	x
COc1cc(C=O)ccc1OCc1ccccc1Br	-4.9	-0.2	2.1	x	22.5	42.0
